Hits are enriched below; roughly 5.2% of the tested compounds scored in any of these assays.
Tau fibril ThT: tau fibrillization inhibition (ThT binding); P10636; recombinant tau K18 P301L, heparin-induced fibrillization, ThT fluorescence; Potency, µM (series often up to 57.4 µM), without a hit: at the top dose activity, negative = inhibition, most hits filed as inhibitors; 270,000 tested, 2.1% active; AID 1460; also: potency is read from the fitted curve at half-maximal effect; nearly all actives have a fitted effect of over 55% in size
Target sequence (P10636 561-689 P618L limits assumed): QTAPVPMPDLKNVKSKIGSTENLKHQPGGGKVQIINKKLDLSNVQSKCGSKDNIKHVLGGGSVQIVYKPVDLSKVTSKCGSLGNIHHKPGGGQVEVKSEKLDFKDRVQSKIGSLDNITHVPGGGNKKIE
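Recombinant human tau K18 fragment […] carrying P301L, 15 uM unlabeled plus 0.24 uM Alexa 594-labeled, was fibrillized with 20 uM heparin in 100 mM sodium acetate pH 7 for 6 hr at 37 C; 30 uM ThT fluorescence read after 1 hr.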
Sfp PPTase inh: inhibitors of Bacillus subtilis Sfp phosphopantetheinyl transferase; AID 1490; Q9F4F7; Biochemical Sfp PPTase activity, qHTS; Potency, µM, without a hit: largest response in the series, negative = inhibition, hits mostly inhibitors; 310,000 tested, 3.5% active;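 also: the enzyme is Sfp with the accession as filed and its product quenches rhodamine fluorescence; potency is read from the fitted curve at half-maximal effect; 0% = enzyme reaction without inhibitor and -100% = no enzyme wells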
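Fluorescence-quenching assay: 15 nM Sfp-PPTase preincubated 15 min at room temperature with compound, then 5 uM rhodamine-CoA and 12.5 uM BHQ-2-labelled YbbR peptide added. Fluorescence (ex 525/em 598 nm) read at start and after 30 min; difference gives rate.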
Tau FP inhib: tau fibrillization inhibition (FP); P10636; K18 P301L tau heparin fibrillization, Alexa594 FP, 6 h; Potency, µM (doses to about 57.7 µM), inactives show at the top dose activity, negative = inhibition, hits mostly inhibitors; 280,000 tested, 0.39% active; also: potency is read from the fitted curve at half-maximal effect; nearly all actives have a fitted effect of over 55% in size
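Compound effects on tau fibrillization are measured by Alexa 594 fluorescence polarization (ex 555, em 632 nm). K18 P301L tau is used at 15 uM with 0.24 uM labeled tracer, and 20 uM heparin induces aggregation over 6 hr at 37 C.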
FBPA coupling cs: inhibits coupling enzyme system, counter-screen for aldolase hits; coupling enzyme system counterscreen, AmpLite Red fluorescence; activity change, negative = inhibition, % at 58.2 µM, hits read low; 290,000 tested, 0.67% active; in the data active = activity change below about -30%
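Compounds tested against the coupling enzymes alone at 57.5 uM final; readout was AmpLite Red fluorescence (525/598 nm) after 20 min at RT.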
Tau fluor cs: counter-screen for tau fibril formation inhibitors; tau K18 P301L (four-repeat tau fragment) Alexa594 fluorescence, heparin fibrillization; Potency, µM (top dose mostly 57.7 µM), without a hit: top-dose activity change, negative = decrease; 280,000 tested, 0.93% active; AID 1463; also: potency is read from the fitted curve at half-maximal effect; nearly all actives have a fitted effect of over 55% in size
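Human K18 P301L tau (15 uM unlabeled plus 0.24 uM Alexa 594-labeled, final) in 100 mM sodium acetate pH 7 was mixed with compound and 20 uM heparin and incubated 6 hr at 37 C.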
Starred values were filed as active, the others as inactive; ? = inconclusive; / = no result given; ! = not confirmed by another sample; [ ] = remark or other dose. Unless noted, calls follow the shape of the dose curve; as a rule, active = well fitted curve in the direction sought with a large enough effect; inconclusive = small, poorly fitted or top-dose-only effect, or another doubt; inactive = no such curve, though single readings can be large; an effect the other way counts as inactive or inconclusive. Unless noted, % is scaled to controls: 0 for no effect and ±100 for the full control effect.

SMILES	Tau fibril ThT	Sfp PPTase inh	Tau FP inhib	FBPA coupling cs	Tau fluor cs
N/C(=N\N=C\c1ccc([N+](=O)[O-])cc1)c1nonc1N	/	4%	3%	-1	-19%
CCOCCCn1c(SCC(=O)Nc2ccccc2Cl)nc2c(oc3ccccc32)c1=O	-3%	/	-10%	/	-15%
Cc1ccc(-c2nc3ccccc3[nH]2)s1	-10%	50µM*	-8%	-24	-5%
CCC(C)(C)n1nnnc1C(c1cc2ccc(OC)cc2[nH]c1=O)N1CCc2ccccc2C1 (stereo not drawn)	?	4.5µM*	-6%	-27	-12%
CO/N=C1\CN(c2nc3c(cc2F)c(=O)c(C(=O)O)cn3C2CC2)CC1CN (stereo not drawn)	-1%	10%	-4%	-1	-4%
CCC(=O)Nc1c2c(nn1-c1ccccc1C)CSC2	?	56µM*	-13%	0	4%
COc1cc(/C=C2\SC(=S)N(CCC(=O)Nc3ccccc3)C2=O)cc(OC)c1OC	4%	?	5%	1	0%
Cc1ccc(-n2c(=O)c3cccnc3n2CC(=O)Nc2cccc(C)c2C)cc1	5%	/	-7%	/	-7%
Fc1ccccc1CSc1ccc(-c2ccco2)nn1	-18%	56µM*	-1%	5	-17%
Cc1oc(-c2ccc(C(=O)Nc3cccc(C(F)(F)F)c3)cc2)nc1CSc1ccccc1	6%	/	14µM*	/	?
CSc1cccc(Nc2cc(C(=O)NCCCN(Cc3ccccc3)C(C)C)c3ccccc3n2)c1	?	/	?	/	3.5µM*[quencher]
O=C(Cn1cc(C(=O)c2ccccc2)c(=O)c2cc3c(cc21)OCCO3)Nc1ccc(F)c(F)c1	-1%	/	-8%	/	-29%
Nc1nsc2ccccc12	13µM*	?	?	2	-17%
Cc1ccc(Cl)cc1NC(=O)C(C)n1nc(-c2ccccc2)ccc1=O (stereo not drawn)	16%	/	5%	/	-22%
CC1CCCN(Cc2c(O)ccc3c2O/C(=C\c2ccco2)C3=O)C1 (stereo not drawn)	?	35µM*	-6%	-6	-5%
Nc1nc(N)c(S(=O)(=O)c2ccccc2)c(Nc2ccc(Br)cc2)n1	-9%	/	32µM*	/	?
CCN(c1ccccc1)S(=O)(=O)c1nnc(NC(=O)c2cccs2)s1	2.2µM*	/	?	/	-13%
COc1ccc(C(=O)OC(C(=O)c2ccc(C)cc2)c2ccccc2)cc1 (stereo not drawn)	13%	-10%	-6%	-7	-17%
CCOC(=O)c1c(C)[nH]c(C)c1S(=O)(=O)N1CCCC(C(=O)Nc2cccc(CC)c2)C1 (stereo not drawn)	1%	/	-3%	/	-26%
CC1Cc2cc(S(=O)(=O)NCc3ccc(N(C)C)cc3)ccc2N1C(=O)C1CCC1 (stereo not drawn)	-12%	/	5%	/	-20%
COCCn1c(N)c(C(=O)NCC2CCCO2)c2nc3ccccc3nc21 (stereo not drawn)	-10%	-5%	-10%	-35*	-17%
C=CCOC(=O)/C=C/C(=O)NC(N)=O	/	20µM*	15%[11.6 µM]	-1	?
COc1ccc(NC(=O)C(C)n2c(C)c3cnn(-c4ccccc4)c(=O)c3c2C)cc1Cl (stereo not drawn)	2%	/	6%	/	-13%
COc1ccc(COC(=O)N/N=C2/C[C@@H](O)[C@@H](O)[C@@H]3[C@@H]4C(=O)N(C5CCCCC5)C(=O)[C@H]4CC[C@@H]23)cc1	-18%[11.5 µM]	-19%	4%[11.6 µM]	-2	-12%[11.6 µM]
COC(=O)c1cccc(NC(=O)c2cccnc2C(=O)O)c1C	-16%	79µM*	2%	-2	-12%
SMILES	Tau fibril ThT	Sfp PPTase inh	Tau FP inhib	FBPA coupling cs	Tau fluor cs
CC(=O)Nc1cccc(-c2csc(Nc3ccccn3)n2)c1	?	89µM*	1%	-8	?
C=CCn1c(O)c(/C=C2\C=NN=C2c2ccccc2)sc1=S	?	-16%	?	1	?
Cc1ccc(C)c(NC(=O)Nc2ccc3c(c2)OCO3)c1	/	0%	/	/	/
CC(=O)N1CCc2cc(C(=O)CN3CCN(C(=O)c4ccco4)CC3)ccc21	?	18µM*	-9%	-5	-7%
Oc1ccc(/C=N/N2CCN(C3c4ccccc4-c4ccccc43)CC2)cc1	-7%	12%	-9%	15	?
COc1ccc(Cn2c(-c3ccco3)nc3oc4cc(OC)ccc4c(=O)c3c2=O)cc1	?	5%	1%	2	-10%
CCN(C(=O)C1CCCN(S(=O)(=O)c2c(C)noc2/C=C/N(C)C)C1)c1cccc(C)c1 (stereo not drawn)	?	/	2%	/	-25%
Cc1ccc(/C=C/C2=Cc3c(sc(NC(=O)CSc4n[nH]c(N)n4)c3C#N)C(C)(C)C2)o1	?	2.5µM*	?	-2	-28%
NC1=NC[C@@H](Cc2ccc(O)cc2)N1CCc1cccc2ccccc12	-6%	89µM*	0%	-1	8%
N#C/C(=C1\C(=O)Nc2c(Cl)cc(Cl)cc21)c1nnc2n1CCCCC2	16µM*	?	?	-38*	-25%
COc1cc(C(=O)NCC(c2cccs2)S(=O)(=O)c2ccc(F)cc2)cc(OC)c1OC (stereo not drawn)	-13%	/	-13%	/	-23%
CSC1=N/C(=C\c2ccc(C)cc2)C(=O)S1	-14%	-7%	-5%	1	-12%
CCC(=O)Nc1ccc2nc3c(=O)n(C)c(=O)n(C)c3nc2c1	-14%	/	-5%	/	-7%
CC(=O)Nc1nc(C)c(-c2csc(Nc3cccc(C(C)=O)c3)n2)s1	/	-9%	/	-10	/
C/C=C1\C(=O)CC2C3CCC4=CC(=O)CC[C@]4(C)C3CC[C@]12C (stereo partly drawn)	?	-6%	-4%	5	-13%
Oc1ccc(/C=N/N2CCN(C3c4ccccc4-c4ccccc43)CC2)cc1O	?	56µM*	?	8	13µM*[quencher]
COc1cc(Cl)c(S(=O)(=O)NCCc2c(C)[nH]c3c(C)cccc23)cc1Cl	?	/	22%	/	16µM*[quencher]
COc1ccccc1-c1nc(NCc2cccnc2)c2ccccc2n1	/	?	/	0	/
N#C/C(=C\c1ccccc1)C(=O)Nc1sc2c(c1C(N)=O)CCC2	1.4µM*	/	8%	/	-7%
CCOc1ccc(NC(=O)NCCN2CCN(c3cc(Cl)ccc3C)CC2)cc1	?	/	?	/	14µM*[quencher]
Nc1n[nH]c(=S)n1-c1ccc(Cl)cc1	?	16µM*	?	1	-20%
Cc1cc(C(=O)N/N=C/c2cc(N=Nc3ccccc3)ccc2O)n[nH]1	7.1µM*	-14%	1%	-1	?
Oc1ccccc1-c1nnc(-c2ccc(C(F)(F)F)cc2)o1	-10%	11%	-1%	3	-8%
CN1c2ccsc2C(O)=C(C(=S)Nc2ccccc2)S1(=O)=O	?	56µM*	-10%	7	-11%
CCOc1ccc(NC(=S)NC(=O)c2ccco2)cc1	?	56µM*	2%	12	-18%
CCOC(=O)c1sc(NC(=O)c2nc3ncccn3n2)c(C(=O)OC)c1C	7%	/	2%	/	5%
COC(=O)C1=C(C(=O)OC)SC2(S1)C(C(=O)OC)=C(C(=O)OC)SC1=C2c2cc(C)cc(C)c2NC1(C)C	14µM*	9%	?	-2	?
CCc1nn2c(=O)cc(COC(=O)c3cccs3)nc2s1	-10%	/	2%	/	6%

High-throughput results from PubChem.
